This note sets out measurements from PubChem BioAssay (NCI).

Some test systems named below: HCT-15 colon; HT29 colon; SNB-75 CNS; SNB-19 CNS; U251 CNS; PC-3 prostate; SK-MEL-5 melanoma; UACC-62 melanoma; LOX IMVI melanoma; SK-MEL-28 melanoma.
Holding throughout (assay): NCI-60 one-dose screen, 48 h (100 = growth as untreated, 0 = no growth, -100 = all killed)
Holding throughout (details): 10 µM unless noted

Compounds without any hit were thinned out: in the full panel of roughly 83,000, 20% have a hit.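 Step 1: grow cells in 96-well plates. Step 2: add test compound at a single concentration. Step 3: incubate 48 h. Step 4: record percent growth.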 Unmarked numbers belong to inactive results. The source made the active and inactive calls. How the source made its calls: active means growth percent below 10; inactive means the rest.

As for `CC1(C)CC[C@]2(C(N)=O)CC[C@]3(C)C(=CC[C@@H]4[C@@]5(C)C/C(=C/c6cccnc6)C(=O)C(C)(C)[C@@H]5CC[C@]43C)[C@@H]2C1`, the growth was -65.6% [100 µM] (active) with HCT-15 colon; -35.6% [100 µM] (active) in the experiment with HT29 colon; -17.6% [100 µM] (active) with SNB-75 CNS; -90.1% [100 µM] (active) with SNB-19 CNS; -83.2% [100 µM] (active) in the experiment on U251 CNS; -19.6% [100 µM] (active) in the experiment on PC-3 prostate. Also, the growth in the experiment on SK-MEL-5 melanoma is -100% [100 µM] (active); in the experiment on UACC-62 melanoma, -70.5% [100 µM] (active); in the experiment on LOX IMVI melanoma, -74.1% [100 µM] (active); in the experiment on SK-MEL-28 melanoma, -59.7% [100 µM] (active).
As to `CS(=O)(=O)c1cccnn1`, the growth in the experiment on HCT-15 colon was 108%; in the experiment with HT29 colon it was 89.7%; in the experiment on SNB-75 CNS, 48.9%; in the experiment with SNB-19 CNS, 102%; in the experiment with U251 CNS, 92.9%; with PC-3 prostate, 95.6%. In addition, the growth in the experiment with SK-MEL-5 melanoma is 92.9%; in the experiment on UACC-62 melanoma, 90.7%; with LOX IMVI melanoma, 85.2%; in the experiment on SK-MEL-28 melanoma, 117%.
As for `Cc1ccc(S(=O)(=O)Nc2ccccc2)cc1N`, the growth is 99.1% in the experiment with HCT-15 colon; 107% in the experiment with HT29 colon; 95% in the experiment with SNB-75 CNS; 108% in the experiment on SNB-19 CNS; 101% in the experiment with U251 CNS; 89.5% in the experiment with PC-3 prostate. Further, the growth in the experiment on SK-MEL-5 melanoma is 88.5%; in the experiment with UACC-62 melanoma it was 90.8%; with LOX IMVI melanoma, 91.3%; in the experiment with SK-MEL-28 melanoma it was 100%.
`O=C1Nc2ccccc2/C1=C/C(=O)c1ccc(N2CCCC2)cc1`: the growth was 23.1% in the experiment with HCT-15 colon; -9.76% (active) with HT29 colon; 23.3% with SNB-75 CNS; 57.2% in the experiment on SNB-19 CNS; 4.98% (active) with U251 CNS; 38.2% with PC-3 prostate. Besides, the growth with SK-MEL-5 melanoma is 65.2%; in the experiment with UACC-62 melanoma it was 34.5%; in the experiment on LOX IMVI melanoma it was -17% (active); with SK-MEL-28 melanoma, 76.5%.
For `C=C(C)[C@@H]1CC[C@]2(c3ncc(C)o3)CC[C@]3(C)[C@H](CC[C@@H]4[C@@](C)(CCC#N)[C@H](C(=C)C)CC[C@]43C)[C@@H]12`, the growth in the experiment with HCT-15 colon is -69.3% [100 µM] (active); with HT29 colon, -69.8% [100 µM] (active); in the experiment on SNB-75 CNS it was -86.8% [100 µM] (active); in the experiment with SNB-19 CNS, -95% [100 µM] (active); with U251 CNS, -82.4% [100 µM] (active); with PC-3 prostate it was -64.1% [100 µM] (active). In addition, the growth in the experiment on SK-MEL-5 melanoma was -92.1% [100 µM] (active); in the experiment on UACC-62 melanoma, -91% [100 µM] (active); in the experiment on LOX IMVI melanoma, -83.6% [100 µM] (active); with SK-MEL-28 melanoma, -89.1% [100 µM] (active).
Consider `C=CCCCCOc1ccccc1-c1cnc(OCCCCC=C)n1C`, for which the growth in the experiment on HCT-15 colon was 52.2%; in the experiment on HT29 colon, 18.1%; in the experiment on SNB-75 CNS, 81.9%; in the experiment with SNB-19 CNS, 91.1%; in the experiment on U251 CNS, 68.6%; in the experiment with PC-3 prostate, 73.5%. Further, the growth in the experiment with SK-MEL-5 melanoma was 83.7%; with UACC-62 melanoma, 55.7%; in the experiment with LOX IMVI melanoma it was 69.1%; with SK-MEL-28 melanoma, 73.4%.
Consider `C[C@H]1[C@H](C)CC[C@]2(COC(=O)CCC(=O)O)CC[C@]3(C)C(=CC[C@@H]4[C@@]5(C)CCCNC(C)(C)[C@@H]5CC[C@]43C)[C@H]12`, for which the growth in the experiment with HCT-15 colon is 65.9% [100 µM]; in the experiment with HT29 colon, 52.2% [100 µM]; with SNB-75 CNS, -2.3% [100 µM] (active); in the experiment on SNB-19 CNS it was 53.1% [100 µM]; in the experiment with U251 CNS, 60.7% [100 µM]; in the experiment with PC-3 prostate, 32.7% [100 µM]. Also, the growth was 46.2% [100 µM] in the experiment on SK-MEL-5 melanoma, 56.3% [100 µM] in the experiment on UACC-62 melanoma, 70.5% [100 µM] in the experiment with LOX IMVI melanoma and 82.2% [100 µM] in the experiment with SK-MEL-28 melanoma.
Regarding `Cc1ccc(NC(=O)N[C@@H](Cc2cc(F)cc(F)c2)C(=O)N[C@@H]2C(=O)N3CCC[C@H]3C(=O)N3CCOC[C@H]3C(=O)N[C@@H](C)C(=O)N3C[C@H](C)C[C@H]3C(=O)O[C@H]2C)cc1`, the growth in the experiment with HCT-15 colon was 32.9%; with HT29 colon, 32.4%; in the experiment with SNB-75 CNS, 16.9%; with SNB-19 CNS, 21.5%; with U251 CNS it was 27.1%; in the experiment with PC-3 prostate, 19.1%. Further, the growth with SK-MEL-5 melanoma is 10.6%; in the experiment with UACC-62 melanoma, 26.3%; with LOX IMVI melanoma it was 38.3%; in the experiment on SK-MEL-28 melanoma it was 42.3%.
In the case of `COc1c(B(O)O)cccc1-c1nc2ccc3[nH]ncc3c2c2c1CCC2`, the growth was 54.7% in the experiment with HCT-15 colon; 63.8% in the experiment with HT29 colon; 32.7% in the experiment with SNB-75 CNS; 82.3% with SNB-19 CNS; 66.1% in the experiment on U251 CNS; 60.2% in the experiment with PC-3 prostate. The growth in the experiment with SK-MEL-5 melanoma is 52.4%; with UACC-62 melanoma it was 57.6%; in the experiment with LOX IMVI melanoma it was 53.3%; with SK-MEL-28 melanoma, 86.3%.
As to `C=C(C)C1CCC2(C(=O)O)CCC3(C)C(CCC4C5(C)CCC(OC(=O)NCc6ccccc6)C(C)(C)C5CCC43C)C12` (stereo not given), the growth in the experiment on HCT-15 colon was 40.8%; with HT29 colon, 43.5%; with SNB-75 CNS, 75.7%; in the experiment with SNB-19 CNS it was 65.4%; in the experiment with U251 CNS, 40.6%; in the experiment on PC-3 prostate, 41.2%. The growth with SK-MEL-5 melanoma was 28.4%; with UACC-62 melanoma, 33.9%; with LOX IMVI melanoma, 39.8%; with SK-MEL-28 melanoma, 61.5%.
For `O=C(N[C@@H]1CCCc2ccccc21)[C@H](CCC(=O)N1CCN(C2CCCCC2)CC1)N1C(=O)[C@@H](N2C(=O)OC[C@@H]2c2ccccc2)[C@H]1/C=C/c1ccccc1`, the growth with HCT-15 colon is 12.1%; in the experiment with HT29 colon, -14.2% (active); in the experiment with SNB-75 CNS it was 65.7%; in the experiment on SNB-19 CNS, 39.2%; in the experiment on U251 CNS, 30.6%; in the experiment on PC-3 prostate, 12.1%. The growth with SK-MEL-5 melanoma was -93.2% (active); in the experiment with UACC-62 melanoma it was 51%; with LOX IMVI melanoma, -40.5% (active); in the experiment with SK-MEL-28 melanoma, 24.8%.
`Nc1cc(NN=C(c2ccc(O)cc2)c2ccc(O)cc2)c([N+](=O)[O-])cc1[N+](=O)[O-]`: the growth with HCT-15 colon is 4.01% (active); with HT29 colon, 98.4%; in the experiment on SNB-75 CNS, 78.2%; in the experiment on SNB-19 CNS, -22.6% (active); in the experiment with U251 CNS, 4.49% (active); with PC-3 prostate, 64.2%. The growth with SK-MEL-5 melanoma is -85.4% (active); with UACC-62 melanoma, 42.3%; in the experiment on LOX IMVI melanoma, -32.5% (active); in the experiment with SK-MEL-28 melanoma it was 80.8%.
